# Screening data deposited in PubChem BioAssay by Center for Chemical Genomics, University of Michigan.
# HIV TAR-Tat = HIV-1 TAR-Tat binding disruption; HIV-1 TAR RNA, Tat peptide displacement FRET; hits give high values; z-score (test concentration not listed); 0.6% of 100,000 active; active means z-score of 3 or more in at least 2 runs
# CDC25B-CDK2 inh = human CDC25B-CDK2/CyclinA binding inhibition; AID 1259370; P30305+P24941; z-score (concentration not given with the values); 0.72% of 94,000 active; HTRF CDC25B-CDK2/CyclinA binding, anti-His/anti-Flag; hits give high values; in the data active means z-score above about 3.2
# A number is an active result; . = inactive; / = no result shown; + = active, no number. Compounds with a hit are over-represented: about 0.86% of the library has one in this group of screens.
SMILES,HIV TAR-Tat,CDC25B-CDK2 inh
CCOc1ccc(S(=O)(=O)N(C(=O)c2ccco2)c2cc3sc(=O)oc3c3ccccc23)cc1,.,.
CC1CCC(NC(=O)C2CCN(S(=O)(=O)c3ccc4[nH]c(=O)ccc4c3)CC2)CC1 (centres undefined),.,/
CCn1c(C(=O)N2CCC(C(=O)N3CCN(C(=O)c4ccco4)CC3)CC2)cc2sccc21,.,.
Cn1nc(-c2ccccc2F)c2cc(C(=O)NCc3ccc4c(c3)OCO4)sc21,/,.
Cc1cc(C)cc(NC(=O)CCc2nc(CSc3nc4cc(Cl)ccc4o3)no2)c1,.,/
CCCc1nn2c(=O)cc(COC(=O)c3cccc(F)c3)nc2s1,.,/
COc1ccc(N)cc1-n1c(C)ccc1C,10,.
CC1CCC(NC(=O)C2(C)Cn3c(cc4occc43)C(=O)N2C2CCC(C)CC2)CC1 (centres undefined),5.4,/
Cc1ccc(-n2nc3ccc(N)cc3n2)cc1Cl,.,.
O=C(Cc1csc(-c2ccccc2)n1)Nc1nc(-c2ccccc2)cs1,.,.
C(=C\c1nc2ccccc2n1CCOc1ccccc1)/c1ccco1,.,.
O=C(COC(=O)c1ccco1)c1ccc(Cl)cc1,/,.
O=C1c2ccccc2C(=O)c2c1ccc(C(=O)O)c2[N+](=O)[O-],/,.
O=c1cc(CSc2nnc(-c3cccs3)o2)nc2sc(C3CCCCC3)nn12,.,.
COc1cccc(C2NC(=O)c3c(sc4c3CCN(C)C4)N2)c1OC (centres undefined),.,.
CCOc1c(Cl)cc(CNc2ncn[nH]2)cc1OC,.,.
COc1ccc(-c2noc(CC3CCCCC3)n2)cc1OC,.,16
N#CC1=C2SCN(C3CCCCC3)CN2C(=O)CC1c1ccc(Cl)cc1 (centres undefined),.,.
Cc1sc2c(c1C)CSC(C(=O)Nc1cc(F)ccc1F)=C2,.,/
CCC(C)NS(=O)(=O)c1cccc(S(=O)(=O)c2cccc(S(=O)(=O)NC(C)CC)c2)c1 (centres undefined),.,/
Cc1ccc(N2CSC3=C(C#N)C(c4ccccc4)CC(=O)N3C2)cc1Cl (centres undefined),.,5.59
Cc1cc(=O)[nH]c(Nc2ccc(O)cc2C)n1,.,.
Cc1ccc(S(=O)(=O)Nc2ccc3c(c2)ncn3-c2ccccc2)cc1,/,.
COc1cc(CNC(=O)c2sc3nc(-c4ccncc4)ccc3c2N)cc(OC)c1,.,.
CSc1ccc(/C=C/c2nc(=O)c3ccccc3o2)cc1,.,.
SMILES,HIV TAR-Tat,CDC25B-CDK2 inh
COc1ccc(C2CC(=O)C3=C(C2)NC(=O)CC3c2cccc(Oc3ccccc3)c2)cc1OC (centres undefined),.,.
N#CC1=C2SCN(Cc3ccco3)CN2C(=O)CC1c1ccc(OCc2ccccc2)cc1 (centres undefined),.,.
CC(C)OC(=O)Cn1c2ccccc2c2nc3ccccc3nc21,.,.
O=C(CN1C(=O)CCc2cc(Br)ccc21)Nc1ccc2c(c1)OCCO2,.,/
CC1CN(Cc2c(O)ccc3c(=O)c(-c4ccccc4)c(C(F)(F)F)oc23)CC(C)O1 (centres undefined),.,.
Cc1ccc(C)n1-c1ccc(Br)cc1C(=O)O,19,.
COc1cc2nc(N3CCN(C(=O)c4ccco4)CC3)nc(N)c2cc1OC,.,.
CCN1CCN(c2cc(NC3CCCCC3)c3c4c(onc24)-c2ccccc2C3=O)CC1,4.31,.
COc1ccc(C2=NN3C(C2)c2ccccc2OC3c2ccncc2)cc1OC (centres undefined),.,.
COc1ccc2oc(=O)c(-c3csc(Nc4ccccc4)n3)cc2c1,/,.
Cc1ccccc1NC(=O)Nc1sc2nc3n(c(=O)c2c1C)CCC(C)CC3 (centres undefined),.,12
O=c1[nH]c(SCc2ccccc2F)nc2c1CCC2,.,.
Cc1ccc(S(=O)(=O)Nc2c3ccccc3c(O)c3c4c(oc23)CC(C)(C)CC4=O)cc1,/,18
COc1cc(C2Nc3cccc4cccc(c34)N2)ccc1O,7.27,.
Cc1ccc(Nc2c(C)c(C)nc3ncnn23)cc1F,.,/
CNC(=O)CCCN1C(=O)c2cccnc2Oc2ccc(Cl)cc21,.,/
O=C(CN1C(=O)CSc2ccc(C(=O)N3CCCCC3)cc21)N1CCCC1,.,/
OCCCCNc1ncnc2sc3c(c12)CCCC3,/,.
COc1ccc(NC(=O)CSc2nc3nccnc3c(=O)n2CC2CCCO2)cc1Cl (centres undefined),.,.
CC(=O)N1N=C(c2cc(C3CC3)nc3ccccc23)OC1c1ccc2c(c1)OCO2 (centres undefined),4.4,/
COc1ccc(N2CSC3=C(C#N)C(c4ccc(OC)cc4OC)CC(=O)N3C2)cc1 (centres undefined),.,3.39
CC1CCC(NC(=O)C2(C)Cn3c(cc4occc43)C(=O)N2CCN(C)C)CC1 (centres undefined),.,/
O=S(=O)(c1ccc2[nH]c3c(c2c1)CCCCC3)N1CCCCC1,3.4,/
COc1ccc2[nH]cc(CCNC(=O)NC3CCCCC3)c2c1,.,.
